Measurements reported in PubChem BioAssay.
Calls of active or inactive are those of the source.

Key:
[1] = small molecules captured by biotinylated probe aFSTL3 – biochemical, small-molecule microarray, fluorescence 635/667, stem cell growth factor project, primary screen (AID 1064); conditions: higher = more signal;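 also: measures binding of the biotinylated anti-FSTL3 antibody to printed compounds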
[2] = binders from COS7 lysate, DM2A8 probe, primary screen, torsin A project, cell lysate, small-molecule microarray, fluorescence 635/667 (AID 1065); conditions: higher = more signal, COS7 lysate expressing mutant human TOR1A
[3] = small molecules captured by biotinylated probe aFGF2 – biochemical, small-molecule microarray, fluorescence 635/667, stem cell growth factor project, primary screen (AID 1067); conditions: higher = more signal;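 also: measures binding of biotinylated aFGF2 protein to printed compounds on slides; z-score merges feature fluorescence and signal-to-noise across triplicate slides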
[4] = small molecules captured by biotinylated probe aFGF10 – biochemical, small-molecule microarray, fluorescence 635/667, stem cell growth factor project, primary screen (AID 1071); conditions: higher = more signal;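 also: score merges 667 nm spot intensity and signal to noise from triplicate slides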
[5] = molecular target: Neurogenic locus notch homolog protein 2 (Homo sapiens) (UniProt Q04721); assay: small molecules binding Notch2 protein – biochemical, small-molecule microarray, 635 nm fluorescence, stem cell growth factors, primary screen (AID 1073); conditions: higher = more signal
[6] = molecular target: Pro-neuregulin-1, membrane-bound isoform (Homo sapiens) (UniProt Q02297); assay: small molecules binding neuregulin-1 protein – biochemical, small-molecule microarray, fluorescence 635/667, psychiatric disease protein project, primary screen (AID 1075); conditions: NRG1 binding, 635 nm fluorescence, higher = more signal;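 also: score combines 667 nm spot fluorescence with signal to noise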
[7] = system: Neuregulin-1 EGF-like domain; assay: small molecules binding NRG1 EGF domain – biochemical, small-molecule microarray, 635 nm fluorescence, primary screen (AID 1081); conditions: higher = more signal;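 also: binding of the protein to compounds printed on small-molecule microarray slides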
[8] = FRG1 expression reporter modulators in myotubes – cell-based, C2C12 myotubes, firefly/Renilla luciferase, luminescence, FRG1 inhibition for FSHD, primary screen (AID 1084); conditions: FRG1 promoter luciferase, higher = more signal, called active from +8 up or from −8 down
[9] = small molecules captured by biotinylated probe aFST – biochemical, small-molecule microarray, fluorescence 635/667, stem cell growth factor project, primary screen (AID 1086); conditions: higher = more signal;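 also: score merges 667 nm fluorescence with signal-to-noise of each printed compound spot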
[10] = binders of probe aHhip on microarray, primary screen, stem cell growth factor project, biochemical, small-molecule microarray, fluorescence 635/667 (AID 1087); conditions: higher = more signal;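 also: score merges spot fluorescence at 667nm with spot signal to noise ratio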
[11] = system: PRMT1 (protein arginine N-methyltransferase 1); assay: small molecules binding arginine methyltransferase PRMT1 – biochemical, small-molecule microarray, 635 nm fluorescence, primary screen (AID 1088); conditions: higher = more signal;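 also: binding of Prmt1 protein to compounds spotted on small-molecule microarray slides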
[12] = growth effects on S. cerevisiae YJM789 – YJM789 clinical isolate, OD600, 24 h, basal, primary screen (AID 1089); conditions: higher = more signal, called active from +8 up or from −8 down;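 also: growth of clinical yeast isolate S. cerevisiae YJM 789 seeded 1000 cells per well; test concentration not given here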
[13] = S. pombe growth modifiers, basal conditions – strain 972, OD600, 24 h, no modulator, primary screen (AID 1090);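 also: basal condition with compound alone and no growth modifier present; test concentration not given here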; conditions: S. pombe 972 growth, higher = more signal, called active from +8 up or from −8 down
[14] = budding yeast growth modifiers under rapamycin – strain BY4716, OD600, 96 h, primary screen (AID 1091); also: test concentration not given here; conditions: S. cerevisiae BY4716 + rapamycin, higher = more signal, called active from +8 up or from −8 down
[15] = molecular target: Torsin-1A-interacting protein 2 (Homo sapiens) (UniProt Q8NFQ8); assay: small molecules binding lysate-expressed LULL1 – cell lysate, human LULL1 lysate, 635/667 nm fluorescence, primary screen (AID 1092); conditions: small-molecule microarray, hLULL1 lysate binding, 635 nm fluorescence; higher = more signal;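 also: probe is lysate of COS7 cells overexpressing human LULL1; score merges per-feature 667 nm fluorescence with signal-to-noise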
[16] = optical density change of DRC41 E. coli – strain DRC41, OD650, 24 h, E. coli filamentation project, primary screen (AID 1093);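 also: MC1000 strain lacking acrAB efflux and sulA so SOS filamentation is blocked; test concentration not given here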; conditions: E. coli DRC41 growth, higher = more signal, called active from +8 up or from −8 down
[17] = probe aLefty2 binding to arrayed compounds – biochemical, biotinylated probe, 635/667 nm fluorescence, primary screen (AID 1094); conditions: small-molecule microarray, higher = more signal;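 also: score merges spot fluorescence near 667 nm with spot signal-to-noise ratio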
[18] = system: Noggin (protein binding on small-molecule microarray); assay: small molecules binding Noggin protein – biochemical, 635/667 nm fluorescence, primary screen (AID 1095); conditions: 635 nm fluorescence, higher = more signal;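 also: score merges 667 nm feature fluorescence with signal to noise over triplicate slides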
[19] = molecular target: Neurogenic locus notch homolog protein 3 (Homo sapiens) (UniProt Q9UM47); assay: small molecules binding NOTCH3 protein – biochemical, 635/667 nm fluorescence, primary screen (AID 1096); conditions: small-molecule microarray, 635 nm fluorescence, higher = more signal
[20] = probe aEGFR binding to arrayed compounds – biochemical, biotinylated probe, 635/667 nm fluorescence, primary screen (AID 1097); conditions: small-molecule microarray, higher = more signal;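 also: probe is a biotinylated anti-EGFR antibody binding compounds printed on slides; score combines fluorescence near 667 nm and signal to noise of each spot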

Chain of Pro-neuregulin-1, membrane-bound isoform (Homo sapiens) (Q02297 whole entry, looked up, the tested form may be a part, canonical isoform): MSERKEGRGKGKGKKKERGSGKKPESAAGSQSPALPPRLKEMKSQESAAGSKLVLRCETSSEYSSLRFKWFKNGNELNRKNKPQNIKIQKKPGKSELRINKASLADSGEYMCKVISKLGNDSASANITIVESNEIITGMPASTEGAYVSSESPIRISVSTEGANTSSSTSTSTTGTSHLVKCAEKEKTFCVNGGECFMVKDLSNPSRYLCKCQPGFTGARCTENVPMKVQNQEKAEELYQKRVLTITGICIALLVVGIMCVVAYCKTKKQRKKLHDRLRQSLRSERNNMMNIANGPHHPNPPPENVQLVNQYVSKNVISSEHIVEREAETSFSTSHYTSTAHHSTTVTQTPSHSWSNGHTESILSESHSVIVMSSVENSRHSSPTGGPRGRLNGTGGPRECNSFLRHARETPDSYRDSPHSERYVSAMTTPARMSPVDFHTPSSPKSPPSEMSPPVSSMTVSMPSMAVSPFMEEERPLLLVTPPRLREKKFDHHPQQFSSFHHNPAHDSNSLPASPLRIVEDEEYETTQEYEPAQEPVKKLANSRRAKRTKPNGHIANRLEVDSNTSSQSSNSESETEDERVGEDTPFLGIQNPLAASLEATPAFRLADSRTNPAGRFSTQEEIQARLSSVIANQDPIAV
Chain of Neurogenic locus notch homolog protein 2 (Homo sapiens) (Q04721 whole entry, looked up, canonical isoform): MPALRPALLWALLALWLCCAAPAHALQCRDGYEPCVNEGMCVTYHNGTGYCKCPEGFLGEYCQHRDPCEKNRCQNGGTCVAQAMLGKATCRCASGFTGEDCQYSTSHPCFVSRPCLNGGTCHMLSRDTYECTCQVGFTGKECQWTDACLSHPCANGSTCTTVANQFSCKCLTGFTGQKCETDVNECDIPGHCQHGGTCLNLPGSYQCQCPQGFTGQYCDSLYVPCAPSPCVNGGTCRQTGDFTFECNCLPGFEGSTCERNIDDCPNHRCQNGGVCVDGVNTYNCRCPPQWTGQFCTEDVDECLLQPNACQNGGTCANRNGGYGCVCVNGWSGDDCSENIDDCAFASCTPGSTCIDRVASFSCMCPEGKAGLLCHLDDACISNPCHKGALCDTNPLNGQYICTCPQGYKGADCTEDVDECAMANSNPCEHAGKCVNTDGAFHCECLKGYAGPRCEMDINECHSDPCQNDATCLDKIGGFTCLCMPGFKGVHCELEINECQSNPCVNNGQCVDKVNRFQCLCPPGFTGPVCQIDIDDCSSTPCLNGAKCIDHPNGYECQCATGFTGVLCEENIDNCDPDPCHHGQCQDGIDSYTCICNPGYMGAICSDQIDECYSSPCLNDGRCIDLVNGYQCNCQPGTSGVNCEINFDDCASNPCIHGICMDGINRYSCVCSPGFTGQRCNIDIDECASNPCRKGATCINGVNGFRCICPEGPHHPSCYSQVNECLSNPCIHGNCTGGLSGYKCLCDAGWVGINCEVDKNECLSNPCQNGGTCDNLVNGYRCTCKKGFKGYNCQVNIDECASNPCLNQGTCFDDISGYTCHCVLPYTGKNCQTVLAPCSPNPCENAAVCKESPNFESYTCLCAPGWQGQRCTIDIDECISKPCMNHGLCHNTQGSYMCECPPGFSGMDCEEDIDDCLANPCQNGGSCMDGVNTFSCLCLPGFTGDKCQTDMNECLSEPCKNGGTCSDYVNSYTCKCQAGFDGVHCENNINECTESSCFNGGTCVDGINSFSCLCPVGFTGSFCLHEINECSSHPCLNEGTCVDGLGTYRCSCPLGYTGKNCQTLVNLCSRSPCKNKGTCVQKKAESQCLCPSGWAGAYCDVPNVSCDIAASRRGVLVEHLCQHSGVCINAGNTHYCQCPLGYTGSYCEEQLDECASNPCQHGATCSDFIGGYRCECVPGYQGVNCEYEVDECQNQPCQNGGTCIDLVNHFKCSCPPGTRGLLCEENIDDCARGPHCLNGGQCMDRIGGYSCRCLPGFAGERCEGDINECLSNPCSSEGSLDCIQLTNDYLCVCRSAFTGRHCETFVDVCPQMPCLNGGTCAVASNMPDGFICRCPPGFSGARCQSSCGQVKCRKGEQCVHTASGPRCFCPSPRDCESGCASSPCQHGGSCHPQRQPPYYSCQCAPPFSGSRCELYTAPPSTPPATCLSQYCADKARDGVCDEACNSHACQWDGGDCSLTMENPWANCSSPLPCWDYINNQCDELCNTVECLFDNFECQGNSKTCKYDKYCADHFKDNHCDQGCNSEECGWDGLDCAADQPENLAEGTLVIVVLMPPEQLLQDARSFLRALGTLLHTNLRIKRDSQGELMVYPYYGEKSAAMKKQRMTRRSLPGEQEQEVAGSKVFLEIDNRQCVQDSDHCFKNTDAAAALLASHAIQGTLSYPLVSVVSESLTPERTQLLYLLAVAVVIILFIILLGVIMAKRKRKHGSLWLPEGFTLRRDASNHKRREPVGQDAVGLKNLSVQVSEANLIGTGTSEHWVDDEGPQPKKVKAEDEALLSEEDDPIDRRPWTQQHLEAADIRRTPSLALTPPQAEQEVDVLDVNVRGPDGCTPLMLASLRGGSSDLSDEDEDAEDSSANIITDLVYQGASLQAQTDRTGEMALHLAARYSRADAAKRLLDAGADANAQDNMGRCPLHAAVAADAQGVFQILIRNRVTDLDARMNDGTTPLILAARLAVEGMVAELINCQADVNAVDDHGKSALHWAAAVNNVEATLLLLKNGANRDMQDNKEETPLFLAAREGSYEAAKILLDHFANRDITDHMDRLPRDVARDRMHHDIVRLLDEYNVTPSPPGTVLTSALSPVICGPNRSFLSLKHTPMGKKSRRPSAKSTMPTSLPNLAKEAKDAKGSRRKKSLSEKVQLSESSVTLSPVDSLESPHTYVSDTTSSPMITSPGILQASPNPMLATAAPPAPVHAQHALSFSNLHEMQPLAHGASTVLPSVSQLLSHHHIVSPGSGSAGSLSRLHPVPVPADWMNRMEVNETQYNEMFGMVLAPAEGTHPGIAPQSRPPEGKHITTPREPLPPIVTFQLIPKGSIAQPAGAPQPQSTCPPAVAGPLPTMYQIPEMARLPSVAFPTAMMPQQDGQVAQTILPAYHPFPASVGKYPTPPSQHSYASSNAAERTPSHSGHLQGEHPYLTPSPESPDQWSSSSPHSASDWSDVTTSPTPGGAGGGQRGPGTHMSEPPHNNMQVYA
Chain of Torsin-1A-interacting protein 2 (Homo sapiens) (Q8NFQ8 whole entry, looked up): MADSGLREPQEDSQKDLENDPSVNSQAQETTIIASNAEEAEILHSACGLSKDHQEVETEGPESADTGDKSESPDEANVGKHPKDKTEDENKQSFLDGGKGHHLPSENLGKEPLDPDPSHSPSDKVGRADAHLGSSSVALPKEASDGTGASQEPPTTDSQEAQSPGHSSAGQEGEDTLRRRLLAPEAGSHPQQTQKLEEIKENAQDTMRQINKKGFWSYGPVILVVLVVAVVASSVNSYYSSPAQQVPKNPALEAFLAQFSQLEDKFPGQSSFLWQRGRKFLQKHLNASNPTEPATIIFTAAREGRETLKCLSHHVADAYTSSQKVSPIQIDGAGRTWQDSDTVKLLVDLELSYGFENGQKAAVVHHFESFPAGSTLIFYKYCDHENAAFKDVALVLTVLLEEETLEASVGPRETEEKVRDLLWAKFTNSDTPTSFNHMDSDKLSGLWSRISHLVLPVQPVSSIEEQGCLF

Row | Structure (SMILES) | composite z-score [1] | composite z-score [2] | composite z-score [3] | composite z-score [4] | composite z-score [5] | composite z-score [6] | composite z-score [7] | z-score [8] | composite z-score [9] | composite z-score [10] | composite z-score [11] | z-score [12] | z-score [13] | z-score [14] | composite z-score [15] | z-score [16] | composite z-score [17] | composite z-score [18] | composite z-score [19] | composite z-score [20]
1 | O=C(CS)NCCCCCCNC(=O)[C@@H]1C[C@@H]2C(=O)N[C@@H](Cc3ccccc3)C(=O)N2[C@@H]1c1ccc(O)cc1 | 0.0737 | 1.09 | -0.083 | 0.922 | 0.412 | 1.23 | 1.41 | 1.21 (inactive) | 0.245 | 0.0373 | 1.53 | 0.205 (inactive) | 1.52 (inactive) | 1.99 (inactive) | 2.97 | 0.988 (inactive) | -0.0741 | 0.652 | 1.16 | -0.0271
2 | CO[C@H]1COC(=O)[C@H](C)NC(=O)CC=C[C@@H](C)[C@H](NS(=O)(=O)c2ccc(C)cc2)COC(=O)[C@@H](OCc2ccccc2)C=C[C@@H]1C | -0.452 | 0.148 | -0.183 | -0.0799 | -0.563 | -0.157 | -0.477 | -0.0584 (inactive) | -0.234 | -0.0237 | 0.229 | 1.22 (inactive) | 0.129 (inactive) | 2.1 (inactive) | -0.569 | 0.176 (inactive) | -0.316 | 0.801 | -0.439 | -0.168
3 | COC(=O)c1ccc(C#CC(NP(=O)(c2ccccc2)c2ccccc2)c2ccccc2)cc1 (stereo not given) | 0.301 | -0.214 | -0.108 | 0.182 | 1.87 | 1.68 | 1.36 | -0.131 (inactive) | 1.34 | 2.35 | -0.362 | -0.664 (inactive) | -11.5 (active) | 1.25 (inactive) | 3.14 | 0.0037 (inactive) | 0.594 | -0.0434 | 1.05 | 0.093
4 | C=CC[C@]1(C(=O)OC)N=C(c2ccc(OCCCO)cc2)O[C@H]1c1ccccc1CN=[N+]=[N-] | 2.1 | 0.164 | -0.0004 | -0.564 | -0.543 | 0.391 | 0.863 | -1.55 (inactive) | 0.629 | -0.0994 | 0.828 | -0.664 (inactive) | -2.28 (inactive) | -0.723 (inactive) | 1.37 | 1.37 (inactive) | 0.4 | -0.101 | -0.823 | -0.0828
5 | COC(=O)[C@@]1(Cc2ccc(OC)cc2)[C@H]2c3cc(C(=O)N(C)C)n(Cc4ccc(C)c(F)c4F)c3C[C@H]2CN1C(=O)c1ccccc1 | 0.372 | 0.251 | 0.162 | 0.315 | 0.498 | 0.57 | 0.964 | 0.803 (inactive) | 0.588 | 0.21 | 0.223 | 1.14 (inactive) | 0.491 (inactive) | 0.972 (inactive) | 2.84 | -0.716 (inactive) | 0.146 | -0.268 | 0.797 | -0.0972
6 | CCN1C(C)=C(C(=O)OC)[C@@H](c2ccccc2)N2C(=O)[C@@]3(C(=O)OC)O[C@@]12[C@@H]1C(=O)CCC[C@@H]13 | -0.65 | 0.33 | -0.178 | 0.234 | -0.334 | -0.307 | 0.545 | -0.765 (inactive) | -0.183 | 0.351 | 1.12 | 0.352 (inactive) | -1.06 (inactive) | 1.8 (inactive) | -0.323 | 0.0465 (inactive) | -0.243 | 1.57 | 0.135 | 0.0173
7 | C[N+](C)(C)CCCC[C@@H]1NC(=O)[C@H]2C[C@@H](C(=O)NCc3ccc(F)cc3)[C@@H](c3cccc(OCCO)c3)N2C1=O | 0.466 | 1.02 | -0.149 | -0.579 | -0.607 | 0.594 | 1.22 | 0.106 (inactive) | 0.231 | 0.0176 | 1.47 | -1.69 (inactive) | -1.62 (inactive) | -0.736 (inactive) | 0.823 | 0.973 (inactive) | -0.166 | 1.62 | 0.716 | -0.118
8 | O=C1OCCC=C[C@H]2OC34C=CCN(Cc5ccccc5)C(=O)[C@H]3N(CCO)C(=O)[C@@H]4C12 (stereo not given in full) | 0.672 | -0.465 | -0.183 | -0.575 | -0.607 | -0.419 | -0.574 | 0.135 (inactive) | -0.402 | -0.0645 | -1.05 | -2.04 (inactive) | -4.14 (inactive) | -1.5 (inactive) | -0.89 | 2.71 (inactive) | -0.172 | -0.526 | -0.634 | -0.304
9 | COCCOC(=O)N1C(=O)[C@@]2(c3ccccc31)[C@H](C(=O)N1CCc3cc(OC)c(OC)cc3C1)[C@H]1C(=O)O[C@H](c3ccccc3)[C@H](c3ccccc3)N1[C@@H]2c1ccccc1OCCO | 0.221 | 0.409 | -0.0009 | 0.66 | 0.809 | 0.607 | 1.04 | -0.381 (inactive) | 0.481 | 0.251 | 1.48 | 0.384 (inactive) | -0.0822 (inactive) | 5.51 (inactive) | 2.14 | 2.8 (inactive) | 0.0261 | 1.03 | 1.07 | -0.0717
10 | C=CCN(C(=O)C1N(c2ccc(CCO)cc2)C(=O)C2C(C(=O)O)C3C=CC21O3)C(C)(C)C (stereo not given) | 1.73 | -1.15 | -0.243 | -2.12 | -2.34 | -0.367 | 0.915 | 0.4 (inactive) | -1.08 | -0.403 | -1.91 | -0.696 (inactive) | -1.89 (inactive) | -0.569 (inactive) | 1.94 | 2.89 (inactive) | -0.014 | -3.2 | -1.92 | -0.356
